These compounds were tested against Glucose transporter (Leishmania mexicana) (UniProt O61059) (assay: ST_JUDE_LEISH: Cytotoxicity at 2uM final concentration against transgenic Leishmania Mexicana promastigotes LmGT2 that are glucose transport deficient and complemented with the L. Mexicana glucose transporter 2. Activity is measured by DNA content using SYBR green in vitro).
Type: functional

Row | Structure (SMILES) | inhibition [%]
1 | CCCCCCN1CCCN(Cc2ccc(C(=O)Nc3ccc(C(C)C)cc3)cc2)CC1 | 4.28
2 | CC(C)(C)C1=CC(=NNC(=O)c2ccncc2)C=C(C(C)(C)C)C1=O | -0.13
3 | COc1cc(CS(C)(=O)=O)ccc1Nc1nccc(-c2c(-c3cccc(NC(=O)c4c(F)cccc4F)c3)nn3ccccc23)n1 | 7.36
4 | O=C(/C=C/c1ccc(Cl)c(Cl)c1)NCC1CCN(Cc2ccc(O)cc2)CC1 | 46.2
5 | COc1ccc(C2=C(Nc3ccc4oc5ccccc5c4c3)c3ccccc3C2=O)cc1 | 0.33
6 | O=C(Nc1ccc2ccccc2c1)c1ccc(CN2CCC(Cc3ccccc3)CC2)cc1 | 7.65
7 | CC(C)CNC(=O)c1ccc(-c2cccc(CN3CCC(N4CCCC4)CC3)c2)nc1 | 1.53
8 | N#CCCN1CCN(Cc2ccc(-c3cccc(-c4nc5cc(F)ccc5[nH]4)c3)cc2)CC1 | 3.17
